Compound activity (PubChem BioAssay)
IL-1B inflam inh: qHTS for Inhibitors of Inflammasome Signaling: IL-1-beta AlphaLISA Primary Screen. THP-1 LPS/ATP IL-1B secretion, AlphaLISA, 16 h; active compounds read low. activity change, % at 57.5 µM. 360,000 compounds, 4.7% hits. AID 743279, 2014; in the data active = activity change below about -50%; inconclusive = mostly about -30% to -49%
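THP-1 cells pretreated 1 hr with compounds (up to 57.5 uM final), then stimulated with LPS (250 ng/mL final) plus ATP (1.25 mM final); secreted IL-1B measured by AlphaLISA after 16 hr, decreased signal indicating inhibition.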
uPA surface inh: qHTS for Inhibitors of Cell Surface uPA Generation. Potency, µM (top dose mostly 38.3 µM), for inactives: at the top dose activity change, negative = inhibition, usual class: inhibitors. cell surface uPA generation assay, qHTS. AID 540303, 2011. 330,000 compounds, 0.31% hits; active = well fitted inhibition curve with a large enough effect; inconclusive = small, poorly fitted or top-dose-only effect; inactive = no such curve, though single readings can be large or run the other way; tested in mouse RAW 264.7 cells; note: potency is the fitted concentration of half-maximal effect; nearly all actives have a fitted effect of over 55% in size
HT1080-NT tox: qHTS for induction of synthetic lethality in tumor cells producing 2HG: qHTS for the HT-1080-NT fibrosarcoma cell line. HT-1080-NT fibrosarcoma viability, CellTiter-Glo ATP luminescence, 48 h. Potency, µM (series often up to 46.1 µM), for the others: top-dose activity, negative = less viability, actives largely listed as cytotoxic. 360,000 compounds, 1.6% hits. AID 686970, 2013;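 note: NT is the 2HG producing partner of a matched IDH1 knockdown line; potency is the fitted concentration of half-maximal effect; 0% = DMSO-treated cells and -100% = media-only wells without cells; nearly all actives have a fitted effect of over 55% in size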
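750 cells/well, RPMI + 5% FBS; 2 h settle, compound pin-transfer, 48 h at 37 degrees C. CellTiter-Glo 10 min RT, luminescence. Normalized to DMSO and media-only wells.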
HT1080 IDH1KD tx: qHTS for induction of synthetic lethality in tumor cells producing 2HG: qHTS for the HT-1080-IDH1KD cell line; HT-1080 IDH1 knockdown viability, ATP luminescence, 48 h; Potency, µM (top dose mostly 46.1 µM), for inactives: at the highest dose activity, negative = toxicity, actives largely listed as cytotoxic; 360,000 compounds, 2% hits; AID 686971, 2013;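 note: potency is the fitted concentration of half-maximal effect; 0% = DMSO wells and -100% = cell-free medium wells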
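After a 2 h attachment period, IDH1KD HT-1080 cells took pin-transferred compound for 48 h at 37 °C; ATP-based luminescence after 10 min room-temperature reagent incubation reported viability.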
TDP1 cell noCPT: qHTS for Inhibitors of human tyrosyl-DNA phosphodiesterase 1 (TDP1): qHTS in cells in absence of CPT | DT40 Tdp1-/- hTDP1 cells, no CPT, ATP luminescence, 48 h | Potency, µM (highest dose often 46.2 µM), for the others: at the highest dose activity change, negative = growth inhibition, actives largely listed as inhibitors | 420,000 compounds, 15% hits; note: potency is the fitted concentration of half-maximal effect; nearly all actives have a fitted effect of over 55% in size
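No-CPT arm: Tdp1-/-;hTDP1 DT40 cells (400/well) plus compounds, incubated ≥48 hr at 37 °C. Readout CellTiter-Glo luminescence.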
DT40 TDP1 CPT: qHTS for Inhibitors of human tyrosyl-DNA phosphodiesterase 1 (TDP1): qHTS in cells in presence of CPT. 420,000 compounds, 12% hits. chicken DT40 Tdp1-/-;hTDP1 cells + 20 nM CPT, ATP luminescence, 48 h. AID 686979, 2013. Potency, µM (highest dose often 46.2 µM), for inactives: at the highest dose activity change, negative = growth inhibition, hits mostly inhibitors; note: potency is the fitted concentration of half-maximal effect; nearly all actives have a fitted effect of over 55% in size
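Cell growth measured by CellTiter-Glo luminescence after a minimum 48 h, 37 C compound exposure with 20 nM CPT in Tdp1-knockout DT40 cells stably expressing hTDP1, seeded 400/well; qHTS titration format.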
* hit, by the source's call. Shown are actives, neighbours in structure and some others; about 19% of the full set was active somewhere. Unless noted, calls come from the whole dose curve; as a rule, active = well fitted curve in the direction sought with a large enough effect; inconclusive = small, poorly fitted or top-dose-only effect, or another doubt; inactive = no such curve, though single readings can be large; an effect the other way counts as inactive or inconclusive. Unless noted, % is set by controls: 0 for no effect and ±100 for the full control effect.

For COc1ccc(C(CNC(=O)c2cc(F)c(F)c(F)c2F)N2CCOCC2)cc1 (stereo not drawn) the results were IL-1B inflam inh -95*, uPA surface inh -8%, HT1080-NT tox -8%, HT1080 IDH1KD tx -6%, TDP1 cell noCPT inconclusive and DT40 TDP1 CPT inconclusive.
`Cc1cc(S(=O)(=O)NCc2ccc(N3CCN(C)CC3)cc2)c(C)s1` gave IL-1B inflam inh -12, uPA surface inh -2%, HT1080-NT tox 10%, HT1080 IDH1KD tx 13%, TDP1 cell noCPT 21µM* and DT40 TDP1 CPT inconclusive.
Cc1nc(C)n(C(C)CNS(=O)(=O)c2ccc(Cl)cc2)n1 (stereo not drawn) was read as IL-1B inflam inh 0, uPA surface inh 4%, HT1080-NT tox 2%, HT1080 IDH1KD tx -5%, TDP1 cell noCPT 2% and DT40 TDP1 CPT 8%.
For COc1ccccc1Cc1c(-c2ccc(F)cc2)nc2ccc(Br)cn12 the results were IL-1B inflam inh 4, HT1080-NT tox inconclusive, HT1080 IDH1KD tx inconclusive, TDP1 cell noCPT inconclusive and DT40 TDP1 CPT inconclusive.
COc1ccccc1/C=C/C(=O)c1cc(Br)ccc1OC(=O)c1ccco1 was read as IL-1B inflam inh -98*, uPA surface inh -14%, HT1080-NT tox 18µM*, HT1080 IDH1KD tx 21µM*, TDP1 cell noCPT inconclusive and DT40 TDP1 CPT inconclusive.
O=C(Cn1nc(-c2ccccc2)c2c(c1=O)CCCC2)Nc1ccc(F)c(Cl)c1 was read as TDP1 cell noCPT -6% and DT40 TDP1 CPT -12%.
`COc1cc2c(cc1NC(=O)Nc1cccc(C)c1)oc1ccccc12` gave IL-1B inflam inh -8, uPA surface inh 6%, HT1080-NT tox 1%, HT1080 IDH1KD tx -7%, TDP1 cell noCPT inconclusive and DT40 TDP1 CPT inconclusive.
`CC(OC(=O)/C=C/c1ccccc1)C(=O)N1CCc2ccccc21` (stereo not drawn) gave IL-1B inflam inh -8, uPA surface inh 14%, HT1080-NT tox 0%, HT1080 IDH1KD tx -4%, TDP1 cell noCPT -24% and DT40 TDP1 CPT -4%.
`C[C@H](CO)N1C[C@H](C)[C@@H](CN(C)C(=O)Nc2ccc3c(c2)OCO3)Oc2ccc(NC(=O)Cn3cnnn3)cc2C1=O` gave IL-1B inflam inh -1, uPA surface inh 4%, HT1080-NT tox -1%, HT1080 IDH1KD tx -8%, TDP1 cell noCPT -8% and DT40 TDP1 CPT -6%.
For CC1C(=O)N(Cc2cn(CCC3OCCO3)nn2)CCS(=O)(=O)N1Cc1ccc(-c2ccc(Cl)cc2)cc1 (stereo not drawn) the results were IL-1B inflam inh -14, HT1080-NT tox inconclusive, HT1080 IDH1KD tx inconclusive, TDP1 cell noCPT 7.3µM* and DT40 TDP1 CPT 3.7µM*.
`CC(C)NC(=S)NC(=O)/C=C/c1ccc(F)cc1` gave IL-1B inflam inh -53*, uPA surface inh 0%, HT1080-NT tox -3%, HT1080 IDH1KD tx 2%, TDP1 cell noCPT 15µM* and DT40 TDP1 CPT 21µM*.
`N#CC(C#N)=Cc1cc2ccccc2nc1N1CCOCC1` gave IL-1B inflam inh -10, uPA surface inh -2%, HT1080-NT tox 5%, HT1080 IDH1KD tx 3%, TDP1 cell noCPT 10µM* and DT40 TDP1 CPT 13µM*.
For Cc1ccc(CN2C(=O)CCC2(C)c2nnnn2-c2ccc3c(c2)OCCO3)cc1 (stereo not drawn) the results were IL-1B inflam inh 14, HT1080-NT tox 12%, HT1080 IDH1KD tx 8%, TDP1 cell noCPT inconclusive and DT40 TDP1 CPT -18%.
Screening O=C(/C=C/c1ccccc1)Nc1ccc(C(=O)N2CCCCC2)cc1 returned IL-1B inflam inh -20, uPA surface inh 6%, HT1080-NT tox -11%, HT1080 IDH1KD tx -10%, TDP1 cell noCPT inconclusive and DT40 TDP1 CPT inconclusive.
